From US20220289795, “EFFICIENT METHOD FOR PREPARING PPR PROTEIN AND USE OF THE SAME” (EditForce, Inc., published 2022) come the findings set out here.

The test deals with T1, v3.1_PPR14 (Artificial Sequence).
T1 chain: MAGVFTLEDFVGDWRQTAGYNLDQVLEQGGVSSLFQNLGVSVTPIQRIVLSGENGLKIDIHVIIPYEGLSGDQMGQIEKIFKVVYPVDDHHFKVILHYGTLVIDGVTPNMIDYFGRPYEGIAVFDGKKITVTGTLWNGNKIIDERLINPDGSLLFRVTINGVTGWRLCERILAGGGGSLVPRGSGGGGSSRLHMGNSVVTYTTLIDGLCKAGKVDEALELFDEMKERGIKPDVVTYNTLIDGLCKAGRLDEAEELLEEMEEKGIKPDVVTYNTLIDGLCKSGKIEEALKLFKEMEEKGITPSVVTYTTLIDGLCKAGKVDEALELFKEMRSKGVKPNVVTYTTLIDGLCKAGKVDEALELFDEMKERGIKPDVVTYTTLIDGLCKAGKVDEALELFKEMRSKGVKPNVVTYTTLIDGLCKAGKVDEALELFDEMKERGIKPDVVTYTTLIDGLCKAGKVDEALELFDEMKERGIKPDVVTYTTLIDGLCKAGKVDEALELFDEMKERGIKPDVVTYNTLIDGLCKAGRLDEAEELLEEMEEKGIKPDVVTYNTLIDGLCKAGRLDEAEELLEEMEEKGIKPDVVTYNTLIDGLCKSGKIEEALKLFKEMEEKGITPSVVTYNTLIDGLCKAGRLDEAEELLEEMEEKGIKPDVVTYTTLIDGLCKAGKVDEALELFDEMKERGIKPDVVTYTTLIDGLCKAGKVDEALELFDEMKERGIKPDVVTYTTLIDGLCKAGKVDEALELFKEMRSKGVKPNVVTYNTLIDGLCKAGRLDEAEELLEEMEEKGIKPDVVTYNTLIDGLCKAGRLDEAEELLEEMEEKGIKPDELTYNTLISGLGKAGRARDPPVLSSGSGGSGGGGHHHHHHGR
The test is described as follows: RPB-ELISA. Particulars: tags: N-terminal luciferase, C-terminal 6xHis; label: 5'-biotin; ssRNA. The protocol: RNA probes consisting of a designed 30-base sequence containing 18 bases of the target sequence and modified by biotinylation at the 5′ end (RNA_1, RNA_2, RNA_3, RNA_4, and RNA_5, SEQ ID NOS: 61 to 65) were synthesized (Grainer). To a streptavidin-coated plate (Thermo fisher), the 5′-end biotinylated RNA probes were added, reaction was allowed at room temperature for 30 minutes, and the plate was washed with a lysis buffer (20 mM Tris-HCl, pH 7.6, 150 mM NaCl, 5 mM MgCl₂, 0.5% NP-40, 1 mM DTT, 0.1% BSA). For background measurement, wells to which RNA was not added, but 100 μL of the lysis buffer, 1 μL of 100 mM DTT, and 1 μL of 40 unit/4 RNase inhibitor (Takara, 2313A) were added were also prepared. Then, 200 μL of a blocking buffer (20 mM Tris-HCl, pH 7.6, 150 mM NaCl, 5 mM MgCl₂, 0.5% NP-40, 1 mM DTT, 1% BSA) was added, and the plate surface was blocked at room temperature for 30 minutes. Then, 100 μL of E. coli lysate containing luciferase-fused PPR protein having a luminescence level of 1.5×10⁸ LU/μL was added to each well, and the binding reaction was allowed at room temperature for 30 minutes. The well was washed 5 times with 200 μL of a washing buffer (20 mM Tris-HCl, pH 7.6, 150 mM NaCl, 5 mM MgCl₂, 0.5% NP-40, 1 mM DTT). […] The background (luminescence signal value obtained with adding the PPR protein and without adding RNA) was subtracted from the luminescences of the samples to which a solution containing each RNA and PPR protein was added, and the obtained values were used as the binding powers between the PPR protein and RNA.
By using the V3.1 motif, PPR proteins for the same 23 kinds of target sequences were similarly prepared (SEQ ID NOS: 411 to 433 for the nucleotide sequences, and SEQ ID NOS: 434 to 456 for the amino acid sequences), and bindings of all the combinations were analyzed by using RPB-ELISA. The experimental method was the same as that used in Example 3.
Background: ELISA stands for enzyme-linked immunosorbent assay.
On to GGUUAGAGAUACAGUGUG, for which the binding signal stood at 22.5 log2 luminescence.

As to GUGGGGGUGGUAGGAAAU, the binding signal is 20.1 log2 luminescence.
